# Reference: PubChem BioAssay (NCATS)
# “And” between values parts separate entries of the source, which are not always exact repeats. Equal entries are not always repeated. Inconclusive results are not listed. Some compounds were tested as several samples or in several runs, with calls that do not always agree. The source made the active and inactive calls. The call rests on the fitted dose curve; in most records, active means well fitted curve in the direction sought with a large enough effect; inconclusive means small, poorly fitted or top-dose-only effect, or another doubt; inactive means no such curve, though single readings can be large; an effect the other way counts as inactive or inconclusive.
# Columns and labels:
# [1] = Viability qHTS for spleen associated tyrosine kinase inhibitor (SYKi) naive MV4-11 cells (AID 1963823); further: nearly all actives have a fitted effect of over 40% in size
# Procedure, shortened: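 SYK inhibitor-naive MV4-11 cells, 500 per well, exposed to compounds for 72 hr at 37 C, 5% CO2. Viability read as CellTiter-Glo luminescence after 10 min at room temperature.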
# [2] = Viability qHTS for spleen associated tyrosine kinase inhibitor (SYKi) drug resistant MV4-11 cells (AID 1963824); further: nearly all actives have a fitted effect of over 35% in size
# Procedure, shortened: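 CellTiter-Glo luminescence, read 10 min after reagent addition, reports viability after a 72 hr compound exposure. Cells are an MV4-11 line made resistant to SYK inhibition, seeded at 500 per well onto compound-containing plates.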
# [3] = Quantitative highthroughput screen to assess conditional lethalithy of NOMO1 cells grown in RPMI1640 with untreated serum (RPMI+s) (AID 1963876); further: nearly all actives have a fitted effect of over 35% in size;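 on Viability: 100% = DMSO wells and 0% = empty wells without cells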
# Procedure, shortened: (§1)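 Each medium arm—HPLM with 10% dialyzed FBS, or RPMI1640 with 5 mM glucose and 10% untreated or dialyzed FBS—was screened against an 11-point, 3-fold compound titration for 48 h at 37 °C, with CellTiter-Glo luminescence as endpoint.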
# [4] = Quantitative highthroughput screen to assess conditional lethalithy of NOMO1 cells grown in RPMI1640 with dialyzed fetal bovine serum (RPMI+ds) (AID 1963877); further: nearly all actives have a fitted effect of over 30% in size;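 on Viability: series mostly up to about 46 µM; 100% = DMSO control wells and 0% = empty wells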
# Procedure, shortened: as §1
# [5] = Quantitative highthroughput screen to assess conditional lethalithy of NOMO1 cells grown in Human Plasma-Like Medium with dialyzed fetal bovine serum (HPLM+ds) (AID 1963878); further: nearly all actives have a fitted effect of over 35% in size;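 on Viability: 100% = DMSO wells and 0% = empty wells on each plate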
# Procedure, shortened: as §1
# [6] = Quantitative highthroughput screen to assess conditional lethalithy of P12 Ichikawa cells grown in Human Plasma-Like Medium with dialyzed fetal bovine serum (HPLM+ds) (AID 1963879); conditions: Potency: viability; further: nearly all actives have a fitted effect of over 35% in size; on Viability: series mostly up to about 46 µM
# Procedure, shortened: as §1
# [7] = Quantitative highthroughput screen to assess conditional lethalithy of P12 Ichikawa cells grown in RPMI1640 with dialyzed fetal bovine serum (RPMI+ds) (AID 1963880); conditions: Potency: P12-Ichikawa viability; further: nearly all actives have a fitted effect of over 35% in size;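 on Viability: 100% = DMSO wells and 0% = empty wells on each plate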
# Procedure, shortened: as §1
# [8] = Quantitative highthroughput screen to assess conditional lethalithy of P12 Ichikawa cells grown in RPMI1640 with untreated serum (RPMI+s) (AID 1963881); conditions: Potency: viability; further: nearly all actives have a fitted effect of over 35% in size;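 on Viability: series mostly up to about 46 µM; 100% = DMSO wells and 0% = empty wells without cells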
# Procedure, shortened: as §1
# [9] = Quantitative highthroughput screen to assess conditional lethalithy of SEM cells grown in RPMI1640 with unreated serum (RPMI+s) (AID 1963883); further: nearly all actives have a fitted effect of over 35% in size;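 on Viability: 100% = DMSO wells and 0% = empty wells without cells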
# Procedure, shortened: as §1
# [10] = Cellular viability qHTS for adrenocortical cancer (ACC) cell line NCI-H295R (AID 1963990); further: nearly all actives have a fitted effect of over 60% in size;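 on activity change, negative = viability loss: 0% = DMSO only wells and -100% = full killing with cytotoxic reference compound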
# Procedure, shortened: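 Luminescent ATP read-out (CellTiter-Glo, 20 min RT) after 48 h drug exposure of NCI-H295R cells; a titration up to 46 uM final. Data normalized to doxorubicin (100% inhibition) and DMSO (0%); 4-parameter fit gives IC50, max response.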
# [11] = Cellular viability qHTS for adrenocortical cancer (ACC) cell line SW-13 (AID 1963989); conditions: SW-13 ACC cells viability, CellTiter-Glo, 48 h; activity (max response): stronger effect = lower value; further: nearly all actives have a fitted effect of over 65% in size;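 on activity (max response): cells grown in serum-free medium with ITS supplement; on the % scale 0 is the no-effect control and ±100 the full control effect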
# Procedure, shortened: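 SW-13 cells in ITS-supplemented serum-free DMEM were plated overnight, then exposed for 48 h at 37C to compound titrations (up to 46 uM final). Viability was read by CellTiter-Glo luminescence; four-parameter logistic fits gave IC50 and efficacy.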
# [12] = Quantitative highthroughput screen to assess conditional lethalithy of SEM cells grown in Human Plasma-Like Medium with dialyzed fetal bovine serum (HPLM+ds) (AID 1963882); further: nearly all actives have a fitted effect of over 35% in size; on Viability: series mostly up to about 46 µM
# Procedure, shortened: as §1
# [13] = Quantitative highthroughput screen to assess conditional lethalithy of SEM cells grown in RPMI1640 with dialyzed fetal bovine serum (RPMI+ds) (AID 1963884); further: nearly all actives have a fitted effect of over 35% in size;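 on Viability: series mostly up to about 46 µM; 100% = DMSO control wells and 0% = empty wells without cells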
# Procedure, shortened: as §1
# Potency means the concentration at half of the fitted maximal effect.
Compound,Potency [1],Potency [2],Potency [3],Potency [4],Potency [5],Potency [6],Potency [7],Potency [8],Potency [9],Potency [10],activity (max response) [11],Potency [12],Potency [13],Potency [11],viability (% of control) [1],"viability, % of control [2]","activity change, negative = viability loss [10]"
C[C@@H]1COCCN1c1cc(C2(S(C)(=N)=O)CC2)nc(-c2ccnc3[nH]ccc23)n1 (stereo partly drawn),1.48 µM (active),1.18 µM (active) and 2.59 µM (active),4.67 µM (active),2.95 µM (active),1.17 µM (active),4.17 µM (active),2.95 µM (active),4.67 µM (active),1.17 µM (active),3.98 µM (active),–,–,–,–,–,–,–
COc1cc(N2CCC(O)CC2)ccc1Nc1cc(Nc2ccccc2S(=O)(=O)C(C)C)c2cc[nH]c2n1,16.4 µM (active) and 10.5 µM (active),20.6 µM (active) and 14.8 µM (active),inactive,inactive,inactive,inactive,inactive,inactive,–,inactive,-1.42% (inactive),–,–,–,–,–,–
CCOC(=O)C(C)(C)Oc1ccc(Cl)cc1,inactive,inactive,inactive,inactive,inactive,inactive,inactive,inactive,–,inactive,0.705% (inactive) and -17.8% (inactive),inactive,inactive,–,–,–,–
CC(NCCc1ccc(O)cc1)C(O)c1ccc(O)cc1 (stereo not drawn),inactive,inactive,inactive,inactive,inactive,inactive,inactive,inactive,inactive,inactive,-9.55% (inactive),inactive,–,–,–,–,–
Oc1ccc(C2=Cc3ccc(O)cc3OC2)cc1,0.417 µM (active),366 nM (active),9.35 µM (active),11.8 µM (active),9.35 µM (active),2.96 µM (active),2.64 µM (active),2.96 µM (active),–,11.2 µM (active),–,2.96 µM (active),3.72 µM (active),7.08 µM (active),–,–,–
CCCCCCCCc1ccc(CCC(N)(CO)CO)cc1,5.17 µM (active),4610 nM (active),18.7 µM (active),23.5 µM (active),14.8 µM (active),23.5 µM (active),18.7 µM (active),18.7 µM (active),–,7.08 µM (active),–,23.5 µM (active),–,17.8 µM (active),–,–,–
NC(=O)c1cccc(-c2cc(Nc3ccc(OC(F)(F)F)cc3)ncn2)c1,10.3 µM (active) and 5.25 µM (active),9.2 µM (active) and 5.9 µM (active),inactive,inactive,inactive,inactive,inactive,inactive,–,–,–,–,–,15.8 µM (active),–,–,–
C[C@H](CCC(=O)O)[C@H]1CCC2C3C[C@H](O)[C@@H]4C[C@H](O)CC[C@]4(C)C3CC[C@@]21C (stereo partly drawn),inactive,inactive,inactive,inactive,inactive,inactive,inactive,inactive,inactive,inactive,1.86% (inactive),–,–,–,–,–,–
Cc1cnc(Nc2ccc(CN3CCOCC3)cc2)nc1Nc1cccc(S(=O)(=O)NC(C)(C)C)c1,0.164 µM (active),372 nM (active) and 326 nM (active),4.18 µM (active),4.69 µM (active),4.69 µM (active),2.96 µM (active),4.18 µM (active),4.18 µM (active),0.469 µM (active),4.47 µM (active),–,0.743 µM (active),–,15.8 µM (active),–,–,–
COc1cc([C@@H]2c3cc4c(cc3[C@@H](O[C@@H]3O[C@@H]5CO[C@@H](C)O[C@@H]5[C@H](O)[C@@H]3O)[C@H]3COC(=O)[C@H]23)OCO4)cc(OC)c1O,0.59 µM (active),525 nM (active),2.09 µM (active),2.35 µM (active),1.87 µM (active),0.935 µM (active),0.833 µM (active),0.662 µM (active),0.132 µM (active),20 µM (active),–,–,0.166 µM (active),11.2 µM (active),–,–,–
CC(C)C[C@@H](N)[C@H](O)C(=O)N[C@H](C(=O)N[C@H](C(=O)N[C@@H](CC(=O)O)C(=O)O)C(C)C)C(C)C,inactive,inactive,inactive,inactive,inactive,inactive,inactive,inactive,inactive,–,-8.42% (inactive),–,–,–,–,–,–
Cn1cc(C[C@@H](N)C(=O)O)c2ccccc21,–,–,inactive,inactive,inactive,inactive,inactive,inactive,inactive,–,-6.77% (inactive),–,inactive,–,69.9% [at 9.25 µM] (inactive),75.4% [at 9.25 µM] (inactive),-13.9% [at 9.17 µM] (inactive)
NCCc1cnc[nH]1,13.3 µM (active),inactive,inactive,inactive,inactive,inactive,inactive,inactive,–,inactive,7.56% (inactive) and -0.338% (inactive),inactive,–,–,–,–,–
Oc1ccc(-c2nc(-c3ccc(F)cc3)c(-c3ccncc3)[nH]2)cc1,9.34 µM (active),8330 nM (active),10.5 µM (active),13.2 µM (active),3.72 µM (active),5.26 µM (active),13.2 µM (active),–,0.469 µM (active),inactive,–,0.662 µM (active),0.372 µM (active),–,–,–,–
O=C(CCCCCCC(=O)Nc1ccccc1)NO,1.64 µM (active) and 1.48 µM (active),1.3 µM (active) and 1.18 µM (active),14.8 µM (active),16.6 µM (active),10.5 µM (active),4.18 µM (active),–,3.32 µM (active),3.72 µM (active),820 nM (active) and 1 µM (active),–,3.72 µM (active),3.32 µM (active),4.11 µM (active) and 3.16 µM (active),–,–,–
Cc1ccc2c(=O)c3cccc(CC(=O)O)c3oc2c1C,2.95 µM (active),934 nM (active),inactive,inactive,inactive,inactive,inactive,inactive,–,inactive,-13.4% (inactive),–,–,–,–,–,–
O=C(O)c1cc(=O)[nH]c(=O)[nH]1,inactive,inactive,inactive,inactive,inactive,inactive,–,inactive,inactive,inactive,-4.98% (inactive),inactive,inactive,–,–,–,–
NC(=O)Cc1cccc(C(=O)c2ccccc2)c1N,inactive,inactive,inactive,inactive,inactive,inactive,–,inactive,–,–,–,–,–,–,–,–,–
O=C(NCCCNc1nc(Nc2cccc(NC(=O)N3CCCC3)c2)ncc1I)c1cccs1,0.0517 µM (active),164 nM (active) and 263 nM (active),inactive,inactive,inactive,inactive,inactive,inactive,–,inactive,–,–,–,–,–,–,–
CC(C)C[C@H](NC(=O)[C@@H](NC(=O)c1cccc(-c2ccccc2)n1)[C@@H](C)O)B(O)O,14.6 nM (active) and 25.7 nM (active),20.4 nM (active),0.0743 µM (active),0.105 µM (active),0.0662 µM (active),0.0526 µM (active),0.059 µM (active),–,0.0132 µM (active),0.18 µM (active),–,0.0148 µM (active),0.0148 µM (active),0.285 µM (active),–,–,–
CC(C)NCC(O)c1ccc(O)c(O)c1 (stereo not drawn),inactive,inactive,5.9 µM (active),7.43 µM (active),4.69 µM (active),6.62 µM (active),9.35 µM (active),7.43 µM (active),–,inactive,9.6% (inactive) and -17.4% (inactive),–,–,–,–,–,–
O=c1cc(O)c(Cl)c[nH]1,inactive,inactive,7.43 µM (active),8.33 µM (active),5.26 µM (active),7.43 µM (active),14.8 µM (active),8.33 µM (active),–,inactive,20.2% (inactive),–,–,–,–,–,–
O=C(Nc1ccccc1Br)N[C@@H]1CCN(c2ccc(C(F)(F)F)cn2)C1,14.8 µM (active),23500 nM (active),inactive,inactive,inactive,inactive,inactive,–,inactive,inactive,–,inactive,inactive,–,–,–,–
CCC(C)SSc1ncc[nH]1 (stereo not drawn),9.34 µM (active),8330 nM (active),18.7 µM (active),23.5 µM (active),14.8 µM (active),18.7 µM (active),13.2 µM (active),18.7 µM (active),–,20 µM (active),–,–,–,–,–,–,–
CN1CCC(=C2c3ccccc3CC(=O)c3sccc32)CC1,26.3 µM (active),23.7 µM (active) and 20.9 µM (active),inactive,inactive,inactive,inactive,–,inactive,inactive,inactive,-6.42% (inactive) and -1.59% (inactive),inactive,inactive,–,–,–,–
O=c1[nH]nc(OCCCc2ccc(Cl)cc2)c(NCc2cccnc2)c1Br,4.11 µM (active),4110 nM (active),11.8 µM (active),5.9 µM (active),2.96 µM (active),5.9 µM (active),5.26 µM (active),–,6.62 µM (active),–,–,0.743 µM (active),14.8 µM (active),7.94 µM (active),–,–,–
Cn1cc(CNCC2CCN(c3ncc(C(=O)NO)cn3)CC2)c2ccccc21,0.0661 µM (active),16.6 nM (active),0.372 µM (active),0.332 µM (active),0.296 µM (active),0.264 µM (active),0.372 µM (active),–,–,0.794 µM (active),–,0.132 µM (active),0.132 µM (active),1.26 µM (active),–,–,–
N[C@@H](Cc1cc(I)c(Oc2cc(I)c(O)c(I)c2)c(I)c1)C(=O)O,inactive,inactive and 1.61 µM (active),inactive,inactive,inactive,inactive,–,inactive,inactive,inactive,3.69% (inactive) and -6.52% (inactive),inactive,inactive,–,–,–,–
OCCC#Cc1nc(-c2ccc(F)cc2)c(-c2ccncc2)n1CCCc1ccccc1,20.6 µM (active),10.3 µM (active) and 11.8 µM (active),inactive,inactive,inactive,inactive,inactive,–,inactive,–,–,inactive,18.7 µM (active),–,–,–,–
